Results on 20 molecules are retold here after PubChem BioAssay (EPA / NIEHS).

For assay [1], the target named is Estrogen receptor beta (Homo sapiens) (UniProt Q92731). Nature of the assay: OT_ER_ERbERb_0480: Odyssey Thera (OT) 8-hour HEK293T Protein-Complementation Assay for Estrogen Receptor-beta/-beta Homodimer (AID 2283357).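 Further: active means signal gain over DMSO baseline.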 The method, boiled down: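 Fluorescence intensity, nuclear for agonists and nuclear plus cytoplasmic for antagonists, was quantified by laser scanning cytometry versus vehicle after 8 h treatment. The cells were HEK293T stably carrying ER beta LBD fragment-complementation partners.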

In assay [2] the target is Estrogen receptor (Homo sapiens) + Estrogen receptor beta (Homo sapiens) (UniProt P03372+Q92731). Nature of the assay: OT_ER_ERaERb_1440: Odyssey Thera (OT) 24-hour HEK293T Protein-Complementation Assay for Estrogen Receptor-alpha/-beta Homodimer (AID 2283356).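 Further: heteromer of ER alpha and ER beta binding domains; hits raise reporter fluorescence and both agonists and antagonists give an increase.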 The method, boiled down: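 HEK293T stably expressing a PCA of ER alpha LBD (aa 310-547) and ER beta LBD (aa 263-489). After 24 h compound exposure, mean fluorescence intensity in nucleus (agonists) or nucleus and cytoplasm (antagonists) measured by laser scanning cytometry versus vehicle.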

Assay [3] concerns the target Peroxisome proliferator-activated receptor gamma (Homo sapiens) (UniProt P37231). Nature of the assay: NVS_NR_hPPARg: NovaScreen (NVS) Nuclear Receptor Binding Assay for human Peroxisome Proliferator-activated Receptor gamma (PPARg) (AID 2283370). The method, boiled down:
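Cell-free fluorescence polarization binding to human PPARg protein, read 2 h after dosing. Primary screen in duplicate at 25 uM, actives followed in concentration series; loss of signal relative to DMSO scored.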

Assay [4] addresses mouse Estrogen Receptor alpha (Era), Esr1 (gene 13982) (UniProt P19785). Nature of the assay: NVS_NR_mERa: NovaScreen (NVS) Nuclear Receptor Binding Assay for mouse Estrogen Receptor alpha (Era) (AID 2283378).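 Further: hit means loss of bound radioligand signal relative to DMSO.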 The method, boiled down: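 Cell-free radioligand competitive displacement binding, read by filter-based scintillation counting 18 h after dosing. Primary screen run in duplicate at 25 uM, actives retested in concentration series; loss of signal versus DMSO.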

The target in assay [5] is Androgen Receptor/SRC-1 Co-activator, AR (gene 367) (UniProt P10275). The experiment in a line: OT_AR_ARSRC1_0480: Odyssey Thera (OT) 8-hour HEK293T Protein-Complementation Assay for Androgen Receptor/SRC-1 Co-activator (AID 2283354).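 Further: hits raise the complementation signal above DMSO so AC50 marks enhancers.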 The method, boiled down:
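HEK293T cells stably expressing AR and SRC-1 fused to Venus YFP fragments, imaged 8 h after dosing. Complementation fluorescence scored as nuclear/cytoplasmic ratio at 488 nm in at least 400 cells per image; gain fitted versus DMSO.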

The target of assay [6] is Agonist Androgen Response Element (ARE), AR (gene 367) (UniProt P10275). The experiment in a line: OT_AR_ARELUC_AG_1440: Odyssey Thera (OT) 24-hour CHO-K1 Luciferase Assay for Agonist Androgen Response Element (ARE) (AID 2283379). The method, boiled down:
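CHO-K1 cells carrying an ARE-driven luciferase reporter were exposed to compounds for 24 h. Luminescence was then read after adding a D-luciferin/ATP mix, and activity was scored as a gain in signal over DMSO vehicle.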

The target of assay [7] is Retinoic acid receptor alpha (Homo sapiens) (UniProt P10276). Nature of the assay: NVS_NR_hRARa_Agonist: NovaScreen (NVS) Nuclear Receptor Binding Assay for human Retinoic Acid Alpha Receptor Agonism (RAR) (AID 2283361). The method, boiled down:
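Cell-free TR-FRET binding readout with extracted receptor protein, read 2 hours after dosing; gain-of-signal fitted relative to DMSO. Screened in duplicate at 25 uM, actives then run in concentration-response.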

Assay [8] addresses Estrogen receptor beta (Homo sapiens) (UniProt Q92731). Nature of the assay: OT_ER_ERbERb_1440: Odyssey Thera (OT) 24-hour HEK293T Protein-Complementation Assay for Estrogen Receptor-beta/-beta Homodimer (AID 2283380).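 Further: scored as signal increase over DMSO baseline for both agonists and antagonists.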 The method, boiled down: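 HEK293T cells stably expressing ER beta LBD (aa 310-547) homodimer fragment-complementation reporter, dosed 24 h. Cells formaldehyde-fixed, Draq5-stained; gain in nuclear (agonist) or nuclear plus cytoplasmic (antagonist) fluorescence versus DMSO read by laser scanning cytometry.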

Assay [9] has as its target Glucocorticoid receptor (Homo sapiens) (UniProt P04150). The experiment in a line: NVS_NR_hGR: NovaScreen (NVS) Nuclear Receptor Binding Assay for human Glucocorticoid Receptor (GR) (AID 2283363).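 Further: activity is loss of specific radioligand binding signal relative to DMSO.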 The method, boiled down: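 Cell-free radioligand displacement assay on extracted human GR, read 16 h after dosing by filter-based scintillation counting. Screened in duplicate at 25 uM, then concentration series for actives; loss of signal versus DMSO baseline.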

Assay [10] deals with human Peroxisome Proliferator-activated Receptor alpha (PPARa), PPARA (gene 5465) (UniProt Q07869). Nature of the assay: NVS_NR_hPPARa: NovaScreen (NVS) Nuclear Receptor Binding Assay for human Peroxisome Proliferator-activated Receptor alpha (PPARa) (AID 2283359).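 Further: activity means loss of TR-FRET signal versus DMSO baseline.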 The method, boiled down: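 Cell-free TR-FRET binding assay with extracted PPARα protein, read 1 h after dosing. Primary screen in duplicate at 25 uM, with actives retested in concentration series. Loss of signal versus DMSO.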

The target in assay [11] is Nuclear receptor subfamily 1 group I member 2 (Homo sapiens) (UniProt O75469). The experiment in a line: NVS_NR_hPXR: NovaScreen (NVS) Nuclear Receptor Binding Assay for human Pregnane X Receptor (PXR) (AID 2283365).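 Further: a drop in FRET signal versus DMSO baseline means the compound binds.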 The method, boiled down: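 Cell-free TR-FRET binding assay with extracted human PXR protein, read 2 h after dosing. Primary screen run in duplicate at 25 uM, actives followed in concentration series; loss of signal fitted against DMSO baseline.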

Assay [12] concerns the target Retinoic acid receptor alpha (Homo sapiens) (UniProt P10276). Nature of the assay: NVS_NR_hRAR_Antagonist: NovaScreen (NVS) Nuclear Receptor Binding Assay for human Retinoic Acid Alpha Receptor Antagonism (RAR) (AID 2283358). The method, boiled down:
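Cell-free TR-FRET binding assay with extracted human RARalpha in antagonist mode, read 2 h after dosing. Loss of signal was fitted relative to DMSO; the primary screen used 25 uM in duplicate, with concentration series on follow-up.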

SMILES strings stand for the structures. Inconclusive results are not listed. Where a structure was tested more than once in an assay, its records may differ in their call. Activity calls are given as the source filed them. How the source made its calls: active means hit-call score of the fitted dose curve at least 0.9, where 1 is the maximum; inconclusive means response in the unintended direction; inactive means score below 0.9.

Chain of Retinoic acid receptor alpha (Homo sapiens) (P10276 whole entry, looked up): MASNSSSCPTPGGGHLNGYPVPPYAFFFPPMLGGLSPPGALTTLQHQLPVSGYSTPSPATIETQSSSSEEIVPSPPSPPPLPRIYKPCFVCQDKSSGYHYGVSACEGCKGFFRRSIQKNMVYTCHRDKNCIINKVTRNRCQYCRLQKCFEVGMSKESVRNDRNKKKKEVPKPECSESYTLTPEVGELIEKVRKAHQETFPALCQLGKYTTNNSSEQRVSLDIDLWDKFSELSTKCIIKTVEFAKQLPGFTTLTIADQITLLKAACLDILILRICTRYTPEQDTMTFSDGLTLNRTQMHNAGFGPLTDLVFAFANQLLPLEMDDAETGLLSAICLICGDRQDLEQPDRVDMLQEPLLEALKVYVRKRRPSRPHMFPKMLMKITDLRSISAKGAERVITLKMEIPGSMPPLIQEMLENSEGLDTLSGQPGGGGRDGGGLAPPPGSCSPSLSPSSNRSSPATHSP
Chain of human Peroxisome Proliferator-activated Receptor alpha (PPARa), PPARA (gene 5465) (Q07869 whole entry, looked up): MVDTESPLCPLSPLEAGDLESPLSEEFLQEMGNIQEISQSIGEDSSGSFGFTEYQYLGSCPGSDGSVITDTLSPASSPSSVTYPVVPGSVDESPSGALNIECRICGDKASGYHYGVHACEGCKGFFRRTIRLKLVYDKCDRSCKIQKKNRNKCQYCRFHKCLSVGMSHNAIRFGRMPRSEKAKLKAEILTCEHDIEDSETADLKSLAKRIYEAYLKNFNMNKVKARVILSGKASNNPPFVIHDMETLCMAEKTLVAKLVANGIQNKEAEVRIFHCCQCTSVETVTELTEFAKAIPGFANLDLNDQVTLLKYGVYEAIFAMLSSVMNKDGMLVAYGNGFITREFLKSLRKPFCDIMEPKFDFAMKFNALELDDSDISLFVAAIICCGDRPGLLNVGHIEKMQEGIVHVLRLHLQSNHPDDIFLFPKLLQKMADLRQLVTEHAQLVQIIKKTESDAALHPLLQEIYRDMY
Chain of Peroxisome proliferator-activated receptor gamma (Homo sapiens) (P37231 whole entry, looked up): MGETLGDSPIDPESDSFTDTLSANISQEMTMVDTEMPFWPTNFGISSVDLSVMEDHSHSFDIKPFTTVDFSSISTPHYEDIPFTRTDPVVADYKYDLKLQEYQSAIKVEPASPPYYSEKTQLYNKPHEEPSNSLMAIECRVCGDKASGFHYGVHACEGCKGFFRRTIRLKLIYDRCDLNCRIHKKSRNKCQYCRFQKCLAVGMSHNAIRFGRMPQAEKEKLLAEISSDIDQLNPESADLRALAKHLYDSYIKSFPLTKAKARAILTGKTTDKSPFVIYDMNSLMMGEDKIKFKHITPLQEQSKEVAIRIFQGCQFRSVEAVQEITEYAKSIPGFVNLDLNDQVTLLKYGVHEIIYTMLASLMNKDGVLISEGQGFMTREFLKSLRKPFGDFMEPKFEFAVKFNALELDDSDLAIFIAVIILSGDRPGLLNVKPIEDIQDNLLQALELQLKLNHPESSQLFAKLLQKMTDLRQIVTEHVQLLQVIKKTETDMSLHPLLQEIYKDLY
Chain of Estrogen receptor beta (Homo sapiens) (Q92731 whole entry, looked up, the tested form may be a part): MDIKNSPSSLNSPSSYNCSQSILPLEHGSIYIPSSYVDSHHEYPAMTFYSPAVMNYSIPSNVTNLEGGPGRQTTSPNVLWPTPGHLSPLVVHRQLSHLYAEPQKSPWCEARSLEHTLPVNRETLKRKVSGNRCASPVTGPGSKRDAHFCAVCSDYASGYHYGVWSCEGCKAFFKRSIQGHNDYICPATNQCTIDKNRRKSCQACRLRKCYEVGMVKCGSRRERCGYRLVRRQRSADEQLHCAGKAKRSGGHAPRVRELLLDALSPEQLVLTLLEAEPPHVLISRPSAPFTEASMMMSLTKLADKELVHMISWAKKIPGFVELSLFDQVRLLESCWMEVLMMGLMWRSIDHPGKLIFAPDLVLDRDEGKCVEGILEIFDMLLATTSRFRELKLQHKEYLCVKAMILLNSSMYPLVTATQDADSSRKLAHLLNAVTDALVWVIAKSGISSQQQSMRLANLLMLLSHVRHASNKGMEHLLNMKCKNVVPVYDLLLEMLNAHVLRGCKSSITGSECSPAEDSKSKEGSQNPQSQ
Chain of Glucocorticoid receptor (Homo sapiens) (P04150 whole entry, looked up): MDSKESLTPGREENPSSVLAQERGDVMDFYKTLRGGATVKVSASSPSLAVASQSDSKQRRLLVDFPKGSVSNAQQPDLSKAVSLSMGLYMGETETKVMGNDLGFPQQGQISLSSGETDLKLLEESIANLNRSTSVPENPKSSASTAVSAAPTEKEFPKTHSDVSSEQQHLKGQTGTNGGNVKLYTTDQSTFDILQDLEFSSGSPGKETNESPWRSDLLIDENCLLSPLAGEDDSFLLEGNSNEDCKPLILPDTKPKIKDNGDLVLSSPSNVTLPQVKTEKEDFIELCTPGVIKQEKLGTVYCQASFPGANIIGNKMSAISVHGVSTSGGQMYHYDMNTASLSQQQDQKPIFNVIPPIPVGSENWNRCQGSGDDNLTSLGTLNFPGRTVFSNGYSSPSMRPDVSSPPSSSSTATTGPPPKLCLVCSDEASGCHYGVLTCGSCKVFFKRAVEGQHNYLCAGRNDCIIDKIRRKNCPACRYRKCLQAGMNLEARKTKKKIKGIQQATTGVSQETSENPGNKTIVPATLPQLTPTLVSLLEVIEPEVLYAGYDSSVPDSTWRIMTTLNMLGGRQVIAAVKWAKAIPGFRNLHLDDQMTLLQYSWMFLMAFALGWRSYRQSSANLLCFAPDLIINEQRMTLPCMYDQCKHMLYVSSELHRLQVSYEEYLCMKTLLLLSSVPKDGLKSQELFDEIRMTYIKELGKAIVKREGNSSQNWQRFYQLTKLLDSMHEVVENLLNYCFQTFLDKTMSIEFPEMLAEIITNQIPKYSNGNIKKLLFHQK
Chain of Estrogen receptor (Homo sapiens) + Estrogen receptor beta (Homo sapiens) (P03372 whole entry, looked up, the tested form may be a part): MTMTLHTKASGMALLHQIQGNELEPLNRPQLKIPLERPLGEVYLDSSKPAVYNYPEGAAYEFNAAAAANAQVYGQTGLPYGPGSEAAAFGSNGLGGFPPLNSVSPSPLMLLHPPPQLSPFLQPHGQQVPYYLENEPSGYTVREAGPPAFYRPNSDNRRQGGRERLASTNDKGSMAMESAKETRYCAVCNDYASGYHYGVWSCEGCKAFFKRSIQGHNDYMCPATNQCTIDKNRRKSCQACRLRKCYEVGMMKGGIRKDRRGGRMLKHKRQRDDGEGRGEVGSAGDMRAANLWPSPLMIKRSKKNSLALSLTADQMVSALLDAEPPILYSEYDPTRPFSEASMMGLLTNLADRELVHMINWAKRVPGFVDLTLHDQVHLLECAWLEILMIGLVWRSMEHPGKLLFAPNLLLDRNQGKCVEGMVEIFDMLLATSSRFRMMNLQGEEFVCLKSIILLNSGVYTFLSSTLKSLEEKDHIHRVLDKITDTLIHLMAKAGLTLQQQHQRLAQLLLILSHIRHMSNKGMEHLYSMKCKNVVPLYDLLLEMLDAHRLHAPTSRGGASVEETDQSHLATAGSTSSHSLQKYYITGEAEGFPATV
Chain of Estrogen receptor (Homo sapiens) + Estrogen receptor beta (Homo sapiens) (Q92731 whole entry, looked up, the tested form may be a part): as the sequence (Q92731 whole entry, looked up, the tested form may be a part) above
Chain of Androgen Receptor/SRC-1 Co-activator, AR (gene 367) (P10275 whole entry, looked up, the tested form may be a part): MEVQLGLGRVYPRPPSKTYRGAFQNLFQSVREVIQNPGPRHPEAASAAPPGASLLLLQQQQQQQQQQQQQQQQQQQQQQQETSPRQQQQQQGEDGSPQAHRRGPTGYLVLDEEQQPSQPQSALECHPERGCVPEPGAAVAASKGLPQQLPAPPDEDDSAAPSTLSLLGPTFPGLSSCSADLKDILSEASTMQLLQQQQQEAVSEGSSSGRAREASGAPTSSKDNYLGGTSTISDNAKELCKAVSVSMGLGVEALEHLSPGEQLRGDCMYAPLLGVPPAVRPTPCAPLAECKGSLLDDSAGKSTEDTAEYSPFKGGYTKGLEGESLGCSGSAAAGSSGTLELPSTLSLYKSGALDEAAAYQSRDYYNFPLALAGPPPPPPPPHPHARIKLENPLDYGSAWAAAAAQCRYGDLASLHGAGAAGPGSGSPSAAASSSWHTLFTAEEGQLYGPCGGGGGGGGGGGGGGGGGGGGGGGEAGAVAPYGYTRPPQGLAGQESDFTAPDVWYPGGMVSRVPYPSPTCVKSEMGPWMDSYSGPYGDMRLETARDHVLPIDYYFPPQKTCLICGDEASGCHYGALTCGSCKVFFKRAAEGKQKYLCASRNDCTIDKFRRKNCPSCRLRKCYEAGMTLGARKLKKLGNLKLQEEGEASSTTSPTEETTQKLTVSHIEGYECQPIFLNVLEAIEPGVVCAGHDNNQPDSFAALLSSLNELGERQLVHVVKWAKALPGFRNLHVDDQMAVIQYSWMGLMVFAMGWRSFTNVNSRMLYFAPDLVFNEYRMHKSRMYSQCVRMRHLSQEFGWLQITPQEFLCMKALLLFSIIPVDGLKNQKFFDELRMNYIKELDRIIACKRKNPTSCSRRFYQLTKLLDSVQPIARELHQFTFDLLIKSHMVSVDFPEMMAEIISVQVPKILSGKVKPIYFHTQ

For the molecule `C=C(C)C(=O)OCCOC1CC2CC1C1C=CCC21` (centres undefined), the outcome in [1] was inactive.

Broadly, the AC50 is the midpoint of the concentration-response curve, whichever way the signal moves. On to `CCCCCCCCCCCC(=O)OCC(O)CO` (centres undefined), for which the outcome in assay [2], in assay [1] and in assay [3] was inactive. Also, the half-maximal activity concentration (AC50) in assay [4] is 6.68 µM (active).

As for `Nc1ccc(N)c2c1C(=O)c1ccccc1C2=O`, the result in [5] and in assay [1] was inactive. Besides, the AC50 in [6] is 1.71 µM (active).

Regarding `Cc1cc(S(=O)(=O)O)ccc1N=Nc1c(O)ccc2ccccc12`, the molecule was classed as inactive in [1] and in assay [8]. The concentration at half-maximal activity (AC50) in assay [7] is 23.5 µM (active).

Turning to `[O-]n1ccccc1=S.[O-]n1ccccc1=S.[Zn+2]`, the result in [1], in assay [7] and in assay [8] was inactive. Besides, in [9], the AC50 is 0.776 µM (active).

For the molecule `CCCCCCCC/C=C\CCCCCCCC(=O)OCC`, the call in assay [10] was inactive.

On to `O=[N+]([O-])c1ccc(O)cc1C(F)(F)F`, for which the values for the AC50 in assay [1] and in assay [8] were 64.6 µM (active) and 68.4 µM (active), respectively. Moreover, the outcome in assay [10] was inactive.

As to `CCOC(=O)c1ccc(N)cc1`, the call in assay [1] and in assay [8] was inactive. Also, the concentration at half-maximal activity (AC50) in assay [3] is 41.6 µM (active).

Regarding `CC(C)CCCCCCCCCCCCCCC(=O)O`, the result in [1], in assay [10] and in assay [3] was inactive.

As to `CCCCC(CC)COC(C)=O` (centres undefined), the call in assay [1], in assay [11] and in assay [8] was inactive.

Turning to `C#CC(C)(O)CC(C)C` (centres undefined), the result in assay [1] and in assay [8] was inactive.

With `CCCCCCCCc1ccc(S(=O)(=O)O)cc1`, the AC50 is 16.8 µM (active) in assay [12], 17 µM (active) in assay [9] and 4.22 µM (active) in [3]. The outcome in assay [3] was inactive.

With `CN1C(=O)c2ccccc2C1=O`, the outcome in assay [1] and in assay [8] was inactive.

For `CCCCCC(=O)CC`, in assay [10], the result was inactive.

With `CCOc1ccccc1O`, the molecule was called inactive in assay [1] and in assay [8].

Turning to `O=C(CC(=O)c1ccccc1)c1ccccc1`, the result in [1] and in assay [7] was inactive.

`COS(=O)(=O)O`: the result in assay [1] and in assay [8] was inactive.

`Nc1ccccc1[N+](=O)[O-]`: the molecule was classed as inactive in assay [1] and in assay [3].

With `OCC#CCO`, the outcome in [1] and in assay [8] was inactive.

Regarding `CN1CCOCC1`, the outcome in assay [1] and in assay [8] was inactive.
